MITF inh: MITF inhibition | 37,000 compounds, 0.28% hits | TRPM1 promoter luciferase, luminescence, 24 h | inhibition, % (concentration not given with the values); in the data active = inhibition above about 85%;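 also: human melanocyte line stably carrying TRPM1 promoter luciferase reporter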
NOMO-1 viab: STK33 inhibitor candidate reducing NOMO-1 cell viability | NOMO-1 AML viability, CellTiter-Glo luminescence, 72 h | inhibition, % (no concentration beside the values) | 37,000 compounds, 7.5% hits | AID 2330; in the data active = inhibition above about 80%
Shh pathway inh: blocks Sonic Hedgehog signaling; Shh-LIGHT2 Gli-luciferase reporter, 30 h; inhibition, % (concentration not given with the values); 22,000 compounds, 2.1% hits;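 active = mean inhibition across valid replicates above about 65%, limit read from the data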;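 also: pathway switched on by Shh-conditioned medium diluted 1 in 25 in low serum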
Numbers without * were called inactive; ? = inconclusive; / = no result shown. An excerpt weighted towards active compounds, which were near 8.1% of everything screened.

SMILES	MITF inh	NOMO-1 viab	Shh pathway inh
CCOC(=O)c1cnc(SC2CC(=O)N(c3cccc(F)c3)C2=O)nc1N (centres undefined)	-5.8	-6.8	/
O=C(CCSc1nc2ccccc2o1)Nc1ccc(F)cc1	10.0	-15.5	/
O=C(CSc1ncnc2sc3c(c12)CCC3)Nc1ccc(Cl)cc1	-31.3	-17.8	/
Cc1c(C(=O)Nc2nnc(SC/C=C/c3ccccc3)s2)oc2ccccc12	-60.8	26.8	/
CC(C)(C)c1ccc(-c2[nH]nc(NS(=O)(=O)c3ccccc3)c2Br)cc1	12.9	?	95.2*
C=C(C(=O)O[C@H]1C[C@]2(C)C(C(C=O)CC[C@H]2O)[C@H]2OC(=O)C(=C)[C@H]12)C(O)CO (some centres undefined)	-14.1	103.7*	-8.2
C[C@H]1CN([C@@H](C)CO)C(=O)c2cc(NC(=O)CCCCCC(=O)Nc3ccccc3N)ccc2O[C@@H]1CN(C)S(=O)(=O)c1cn(C)cn1	-5.3	29.5	/
C[C@@H]1CN([C@@H](C)CO)C(=O)c2cccc(NC(=O)C3CCCCC3)c2O[C@@H]1CN(C)Cc1ccc(C(F)(F)F)cc1	17.4	?	26.8
CCCCCCCC/C=C\CCCCCCCc1cccc(O)c1C(=O)O	10.5	34.5	66.0*
COc1cccc(NC2=C(C#N)C(=O)NC(c3cccc(OC)c3O)S2)c1 (centres undefined)	3.8	11.3	8.1
Cc1cc(C(=O)Nc2cccc3c2O[C@H](CN(C)Cc2ccc(Oc4ccccc4)cc2)[C@H](C)CN([C@H](C)CO)C3=O)n(C)n1	-11.3	18.6	4.1
Cc1ccccc1NC(=O)C1CC=CCC1C(=O)O (centres undefined)	11.3	-13.1	/
COc1ccc(S(=O)(=O)c2ccc(OC)cc2)cc1	8.7	29.8	/
O=c1cc(-c2ccccc2)nc2scc(-c3ccc(Cl)cc3)n12	-4.5	-12.8	-18.6
Cc1ccc(S(=O)(=O)N2C(=O)CCC2C(=O)Nc2cccc3c2CCCC3)cc1 (centres undefined)	-14.5	-1.2	/
C[C@@H]1CN([C@@H](C)CO)C(=O)c2cccc(NC(=O)c3ccc(-c4nccs4)cc3)c2O[C@@H]1CN(C)C(=O)Nc1cccc2ccccc12	4.7	57.0	66.0*
C[C@@H]1CN([C@@H](C)CO)C(=O)c2cccc(NC(=O)c3ccc(-c4nccs4)cc3)c2O[C@H]1CN(C)Cc1ccc(C(=O)O)cc1	-4.6	-6.4	-24.0
COc1ccc(S(=O)(=O)Nc2ccc3c(c2)CC(=O)N([C@@H](C)CO)C[C@@H](C)[C@@H](CN(C)CC2CC2)O3)cc1	-7.8	6.9	/
COc1ccc(NC(=O)N(C)C[C@@H]2Oc3ccc(NS(=O)(=O)c4ccc(Cl)cc4)cc3CC(=O)N([C@H](C)CO)C[C@@H]2C)cc1	-14.0	5.2	/
CC(C)=C1C[C@@]2(CO)C(=CC1=O)CC[C@@H](O)[C@@H]2C	-3.0	4.8	2.9
O=c1c(Cc2ccccc2OCc2ccccc2)coc2ccccc12	16.8	39.5	93.0*
COc1ccc(C(=O)NC(CC(=O)O)c2ccc(Cl)cc2)cc1 (centres undefined)	0.5	-8.1	/
COc1ccc(Cl)cc1N=C1NC(=O)CC(C(=O)Nc2ccccc2)S1 (centres undefined)	-11.6	-23.3	/
OCC1CCCN1CC1CC1 (centres undefined)	-4.4	-7.5	-34.3
Cc1coc(C)c1C(=O)CC1(O)C(=O)N(CCc2ccccc2)c2ccc(Cl)cc21 (centres undefined)	44.4	88.0*	/
SMILES	MITF inh	NOMO-1 viab	Shh pathway inh
COC(=O)COc1cccc(NC(=O)c2cc(OC)cc(OC)c2)c1	-8.0	108.6*	/
C[C@H]1CN([C@@H](C)CO)C(=O)c2cccc(NC(=O)C3CCCCC3)c2O[C@H]1CN(C)S(=O)(=O)c1ccc(Cl)cc1	7.7	8.9	98.4*
C[C@@H]1CCCCO[C@@H](CN(C)Cc2ccc(C(=O)O)cc2)[C@@H](C)CN([C@H](C)CO)C(=O)c2cc(NC(=O)Nc3ccc(C(F)(F)F)cc3)ccc2O1	2.7	19.9	/
COc1ccc(NC(=O)Nc2ccc3c(c2)C(=O)N([C@H](C)CO)C[C@H](C)[C@H](CN(C)Cc2ccc(C(=O)Nc4ccccc4N)cc2)O3)cc1	-4.7	38.9	/
C[C@H](CO)N1C[C@H](C)[C@@H](CN(C)S(=O)(=O)c2ccc(Cl)cc2)Oc2c(NC(=O)C3CCCCC3)cccc2C1=O	-4.0	33.4	-20.3
CCC(C)C1=NN(C(=O)c2ccccc2)C(O)(C(=O)OC)C1 (centres undefined)	-49.1	76.7	-33.0

Screens as filed in PubChem.
